Compound activity as filed in PubChem BioAssay.
Pf growth 96h – Primary qHTS for delayed death inhibitors of the malarial parasite plastid, 96 hour incubation; P. falciparum luciferase reporter growth, 96 h; Potency, µM (top dose mostly 28.7 µM), without a hit: top-dose activity change, negative = inhibition, usual class: inhibitors; 320,000 tested, 6.9% active; AID 504834, 2011; note: % is set by controls: 0 for no effect and ±100 for the full control effect
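Parasite growth measured via integrated firefly luciferase reporter in P. falciparum. Infected erythrocytes at 2% hematocrit, 0.05% parasitemia final were treated 96 hours at 37 C under 5% CO2, and luminescence was read.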
SARS PLP yeast – qHTS of Yeast-based Assay for SARS-CoV PLP; 330,000 tested, 0.19% active; Potency, µM (series often up to 32.9 µM), for inactives: top-dose activity, positive = growth rescue, usual class: activators; S. cerevisiae expressing SARS-CoV PLpro, growth rescue; AID 485353, 2010; calls by dose curve; note: 0% is about no effect; nearly all actives have a fitted effect of over 55% in size
Sm TGR inh – qHTS Assay for the Inhibitors of Schistosoma Mansoni Peroxiredoxins; purified TGR, DTNB reduction, TNB absorbance 405 nm; Schistosoma mansoni thioredoxin glutathione reductase (TGR), Q962Y6; 360,000 tested, 3% active; AID 485364, 2010; Potency, µM (titrated, usually from 114 µM), without a hit: at the top dose activity change, negative = inhibition, usual class: inhibitors; note: % is set by controls: 0 for no effect and ±100 for the full control effect; nearly all actives have a fitted effect of over 60% in size
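TGR 20 nM + NADPH 100 uM (dispensed conc.), cpd preinc 15 min RT; start with NADPH (500 uM addition) then DTNB (15 mM addition). Kinetic TNB absorbance, 405 nm filter. Four-parameter Hill fit across titration.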
AmpC no deterg – qHTS Inhibitors of AmpC Beta-Lactamase (assay without detergent). 330,000 tested, 0.52% active. AmpC nitrocefin hydrolysis, absorbance 480 nm, 0.0001% Triton. P00811. Potency, µM (highest dose often 57.1 µM), for inactives: top-dose activity change, negative = inhibition, hits mostly inhibitors;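 note: plate controls were no compound for no effect and no enzyme for full effect; nearly all actives have a fitted effect of over 20% in size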
Target sequence (P00811 whole entry, looked up): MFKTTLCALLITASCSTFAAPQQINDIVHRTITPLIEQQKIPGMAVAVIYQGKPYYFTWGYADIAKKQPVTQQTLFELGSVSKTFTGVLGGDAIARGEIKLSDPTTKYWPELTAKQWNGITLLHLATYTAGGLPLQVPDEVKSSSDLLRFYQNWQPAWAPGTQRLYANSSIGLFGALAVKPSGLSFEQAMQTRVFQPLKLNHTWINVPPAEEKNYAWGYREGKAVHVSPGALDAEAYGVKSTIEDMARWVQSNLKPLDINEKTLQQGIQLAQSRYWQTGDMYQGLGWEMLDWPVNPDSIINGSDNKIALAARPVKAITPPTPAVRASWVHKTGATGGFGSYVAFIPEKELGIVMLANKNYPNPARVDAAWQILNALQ
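AmpC (5.3 nM in the dispensed reagent) in 20 mM phosphate pH 7.0 with 0.01% (detergent screen) or 0.0001% Triton X-100 was preincubated with compounds for 15 min at room temperature. Nitrocefin was then added from an 800 uM solution, and hydrolysis was followed at 480 nm.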
Pf growth 48h – Primary qHTS for delayed death inhibitors of the malarial parasite plastid, 48 hour incubation; P. falciparum luciferase growth in erythrocytes, 48 h; Potency, µM (top dose mostly 28.7 µM), without a hit: at the top dose activity change, negative = inhibition, actives largely listed as inhibitors; 310,000 tested, 5.9% active; AID 504832, 2011; note: % is set by controls: 0 for no effect and ±100 for the full control effect
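In quantitative HTS format, infected erythrocytes bearing luciferase-reporter parasites were treated for a single generation at 37 C. Luminescence after adding detection reagent served as the growth measure.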
AmpC detergent – qHTS Inhibitors of AmpC Beta-Lactamase (assay with detergent). P00811. AmpC hydrolysis of nitrocefin, absorbance 480 nm, 0.01% Triton. Potency, µM (doses to about 114 µM), inactives show top-dose activity change, negative = inhibition, usual class: inhibitors. 370,000 tested, 0.041% active. AID 485294, 2010;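 note: 0% = no-compound wells and -100% = no-enzyme wells; nearly all actives have a fitted effect of over 25% in size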
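20 mM phosphate pH 7.0 + 0.01% (detergent screen) or 0.0001% Triton X-100; 5.3 nM AmpC reagent; cpd preinc 15 min RT; nitrocefin (800 uM stock) to start; A480 q20 s × 4 min; Activity was normalised to no-enzyme and no-compound control wells.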
* marks the source's active call; other numbers are inactive results; u = inconclusive; x = not tested or not shown. This is a sample that favours compounds with a hit; in the whole collection about 12% have one here. Unless noted, calls come from the whole dose curve; as a rule, active = well fitted curve in the direction sought with a large enough effect; inconclusive = small, poorly fitted or top-dose-only effect, or another doubt; inactive = no such curve, though single readings can be large; an effect the other way counts as inactive or inconclusive. Potency is the fitted concentration of half-maximal effect.

SMILES	Pf growth 96h	SARS PLP yeast	Sm TGR inh	AmpC no deterg	Pf growth 48h	AmpC detergent
O=C(CCc1ccc(O)c(O)c1)N/N=C/c1cc2c(cc1[N+](=O)[O-])OCO2	10%	u	16µM*	-38%	u	u
COc1ccccc1OCC(=O)Nc1c(C(=O)c2ccc(F)cc2)oc2ccccc12	x	x	5%	x	x	20%
C#CCOCCOCCOCCNc1nc(N2CCN(C(=O)[C@H](CCC(=O)O)n3cc(C(N)Cc4ccc(O)cc4)nn3)CC2)nc(N2CCN(C(=O)[C@H](Cc3ccc(O)cc3)n3cc(C(N)CC(C)C)nn3)CC2)n1 (stereo partly drawn)	48%	0%	14µM*	226%	-7%	-6%
NC(=O)c1c(NC(=O)C(=O)NCCCN2CCOCC2)sc2c1CCCC2	u	2%	0%	-1%	u	-6%
COC(=O)c1ccccc1NC(=S)NC(=O)c1ccccc1	39%	-35%	11µM*	-35%	57%	u
CCOC(=O)c1c(NC(=O)CSc2nc3ccccc3c(=O)n2-c2ccc(F)cc2)sc(C(C)=O)c1C	3.3µM*	u	3%	-40%	4.1µM*	-5%
Cc1ccc(C2=NCCn3c2c2ccc([N+](=O)[O-])cc2[n+]3[O-])cc1	u	-1%	u	-21%	u	-7%
CC(C)n1cc(CN2CCCC(C(=O)Nc3ccccc3Oc3cccnc3)C2)cn1 (stereo not drawn)	0%	1%	2%	-9%	-4%	u
O=C(NCc1ccco1)C1c2ccccc2Oc2ccccc21	2%	2%	40µM*	-28%	u	-5%
CCOc1ccc(-c2c(C)nn3c(C)c(C(=O)NCC(C)c4ccccc4)cnc23)cc1OCC (stereo not drawn)	x	x	-2%	x	x	20%
CCN(CC)C(=O)Nc1ccc(OC[C@H](O)CNC(C)(C)C)c(C(C)=O)c1	-30%	x	x	x	-18%	x
Cc1ccc(-n2nc3c(=O)n(CC(=O)NCCc4ccc(Cl)cc4)nc(C)c3c2C)cc1	0.93µM*	-2%	0%	2%	20%	u
COc1ccc(-c2nc3sc(CCNC(=O)C(=O)Nc4ccc(C)c(C)c4)c(C)n3n2)cc1	x	x	0%	x	x	-3%
